# Bioassay records from PubChem BioAssay.
# Many of the other results were omitted from the sample, so hits are more common in it than they were.
# Tb PYK inh = blocks Trypanosoma brucei pyruvate kinase | Q57TT1 | TbPYK enzyme, Kinase-Glo Plus ATP luminescence, 45 min | Potency, µM (top dose mostly 76.8 µM), for inactives: at the highest dose activity, negative = inhibition, hits mostly inhibitors | 410,000 tested, 0.12% active; note: potency is the fitted concentration of half-maximal effect; % is set by controls: 0 for no effect and ±100 for the full control effect; nearly all actives have a fitted effect of over 50% in size
#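 Activity of T. brucei pyruvate kinase was followed by Kinase-Glo Plus luminescence after the enzyme reacted 45 min at room temperature with 130 uM ADP (final) and substrate. Test compounds were added before ADP at multiple concentrations.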
# Shiga toxin inh = blocks Shiga toxin action in Vero cells; 290,000 tested, 9.2% active; Vero cells, Shiga toxin protein synthesis inhibition reporter; inhibition, % at 38.7 µM; in the data active = inhibition mostly above about 28%, no sharp cut-off; inactive = mostly below about 43%; note: 0% is about no effect
# RE007 growth inh = less growth of the S. pombe RE007 Vpr strain; S. pombe RE007 Vpr strain, BacTiter-Glo ATP luminescence, 24 h; Potency, µM (highest dose often 92.2 µM), for the others: at the highest dose activity change, negative = less growth, most hits filed as inhibitors; 360,000 tested, 0.21% active; AID 651644; active = well fitted falling curve with a large enough effect; inconclusive = small, poorly fitted or top-dose-only effect; inactive = no such curve, though single readings can be large or run the other way; note: potency is the fitted concentration of half-maximal effect; % is set by controls: 0 for no effect and ±100 for the full control effect; nearly all actives have a fitted effect of over 50% in size
#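 Fission yeast RE007 carrying one integrated HIV-1 vpr copy, seeded at OD 0.01 in PMG+AL medium with 23 nL pinned compound. Grown 24 h at 30 degrees; viability read by BacTiter-Glo luminescence after 5 min.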
# LmPK inh = LmPK (Leishmania mexicana) enzyme inhibition | 290,000 tested, 0.37% active | Potency, µM (highest dose often 57.5 µM), for inactives: at the top dose activity change, negative = inhibition, actives largely listed as inhibitors | purified LmPK, Kinase-Glo ATP luminescence, 1 h | Q27686; note: potency is the fitted concentration of half-maximal effect; % is set by controls: 0 for no effect and ±100 for the full control effect
# Target sequence (Q27686 whole entry, looked up): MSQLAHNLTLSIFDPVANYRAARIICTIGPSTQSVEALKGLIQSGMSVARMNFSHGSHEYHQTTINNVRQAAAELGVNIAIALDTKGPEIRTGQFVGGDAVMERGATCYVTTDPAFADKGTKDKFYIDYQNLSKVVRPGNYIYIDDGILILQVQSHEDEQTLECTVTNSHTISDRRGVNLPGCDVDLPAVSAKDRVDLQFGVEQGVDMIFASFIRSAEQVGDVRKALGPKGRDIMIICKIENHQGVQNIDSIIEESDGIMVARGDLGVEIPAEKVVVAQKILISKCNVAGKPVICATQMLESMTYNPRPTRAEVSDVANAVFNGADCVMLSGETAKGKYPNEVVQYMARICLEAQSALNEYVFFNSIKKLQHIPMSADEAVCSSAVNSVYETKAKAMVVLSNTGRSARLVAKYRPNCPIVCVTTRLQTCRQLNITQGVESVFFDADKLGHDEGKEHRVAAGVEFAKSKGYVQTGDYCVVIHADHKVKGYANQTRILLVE
#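 Pyruvate kinase activity monitored as ATP production (luciferase luminescence). Conditions: 0.1 nM enzyme, 0.5 mM PEP, 0.1 mM ADP, 1 h, RT; normalized against uninhibited and no-enzyme wells.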
# Giardia FBPA inh = Giardia lamblia aldolase inhibition; purified Giardia FBPA; Potency, µM (doses to about 59.6 µM), for the others: at the highest dose activity, negative = inhibition, hits mostly inhibitors; 290,000 tested, 0.71% active; note: potency is the fitted concentration of half-maximal effect; % is set by controls: 0 for no effect and ±100 for the full control effect; nearly all actives have a fitted effect of over 55% in size
#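 Giardia FBPA (40 nM reagent) was preincubated 10 min at RT with compound (up to 57.5 uM final), then substrate plus GAPDH/TPI/NAD/arsenate coupling system with diaphorase/resazurin was added; resorufin fluorescence (525/598 nm) was read after 20 min.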
# CHX counter = counter-screen for Shiga toxin inhibitors: cycloheximide protein synthesis inhibition. cell reporter, cycloheximide protein synthesis inhibition counterscreen. max response, %. 300,000 tested, 12% active; in the data active = max response mostly above about 13%, no sharp cut-off; inactive = mostly below about 14%; note: read at 38.3 µM for the half of the compounds with a filed dose; 0% is about no effect
# * hit, by the source's call; u = inconclusive; x = no result shown; + = active, no number; [ ] = remark or other dose. Unless noted, calls come from the whole dose curve; as a rule, active = well fitted curve in the direction sought with a large enough effect; inconclusive = small, poorly fitted or top-dose-only effect, or another doubt; inactive = no such curve, though single readings can be large; an effect the other way counts as inactive or inconclusive.
SMILES,Tb PYK inh,Shiga toxin inh,RE007 growth inh,LmPK inh,Giardia FBPA inh,CHX counter
CC(=O)c1nn(-c2ccc(OC(F)(F)F)cc2)nc1Nc1ccc(Cl)cc1,-1.6%,x,x,x,x,x
CSc1nc(C)nc(N/C=C(\C#N)S(=O)(=O)c2ccccc2Cl)n1,0.8%,-8.1,6.6%,6.0%,12.9%,-2.4
CC(C)(C)NC(=O)CSc1nnc(NC(=O)c2ccccc2Cl)s1,-1.0%,30.3,11.5%,0.9%,6.1%,11.6
Cc1ccc(Nc2nnc(-c3ccncc3)s2)c(Br)c1,0.5%,25.8,9.4%,2.8%,7.2%,27.5*
Cc1ccc2nc(-c3ccc(NC(=O)C(C)N4C(=O)c5ccccc5C4=O)cc3)sc2c1 (stereo unspecified),7.3%,50.8*,-4.9%,-0.7%,1.5%,93.1*
CNC(=S)Nc1ccc(OCc2ccccc2)cc1,-7.7%,47.7*,-1.7%,-6.1%,-3.4%,43.8*
Cc1ccc(-n2ccnc(NCc3cccs3)c2=O)cc1C,3.0%,x,x,x,x,x
CCc1ccc(Oc2cc(Cl)nc(N)n2)cc1,-5.0%,65.3*,-2.9%,-3.6%,-0.5%,49.9*
CC(OC(=O)Cn1cnc2c1c(=O)n(C)c(=O)n2C)C(=O)N(C)c1ccccc1 (stereo unspecified),1.3%,x,1.8%,x,x,x
CC(C)(C)c1ccc(-c2nnc3sc(-c4ccccn4)nn23)cc1,u,91.3*,9.1%,-2.1%,-16.3%,46.2*
CCCC(=O)N1CCC1(C)C(=O)NS(=O)(=O)c1cccc(Cl)c1 (stereo unspecified),6.5%,x,-2.7%,x,x,x
COc1cc(/C=N\Nc2nc(-c3ccc(C)cc3)c(NC(C)=O)s2)ccc1O,-5.8%,50.7,-4.0%,11.4%,-26.1%,18.6*
CCn1cc(C2=NC(CCSC)CO2)c2ccccc21 (stereo unspecified),1.2%,42.9,12.2%,7.6%,1.8%,18.0*
CCCCN1CC(C)(C)[C@H](CC(=O)NC)C1=O,-2.3%,x,1.4%,x,x,x
Cc1ccc(NS(=O)(=O)c2cccs2)nc1,0.6%,-5.2,-3.4%,-4.6%,-17.6%,0.7
Cc1cc(Oc2ccc(=O)n(C)n2)nc(SCCOc2ccccc2)n1,0.9%,15.6,-9.3%,0.3%,-1.8%,-0.9
Cc1cccc(NC(=O)NCc2ccc3[nH]c(C)cc3c2)c1,-1.4%,50.0,-7.3%,13.0%[11.5 µM],-8.5%,21.2*
O=C(Nc1ccc(Br)cc1)N1CCCCC1,0.7%,139.5*,-13.5%,-10.3%,-4.2%,42.4*
CCc1ccc(NC(=O)Cn2c(=O)oc3cc(S(=O)(=O)N4CCCCCC4)ccc32)cc1,-8.5%,x,x,x,x,x
C/C(CC(=O)Nc1cc(C)ccn1)=N\NC(=O)c1cccc(C)c1O,1.1%,69.1*,u,3.6%,x,26.2*
N#Cc1c(NC(=S)NC(=O)C2CCCC2)sc2c1CCCCC2,-5.3%,26.9*,0.1%,3.0%,-25.0%,23.0*
N/C(=N\N=C\c1cccc(O)c1)c1nonc1N,u,59.3*,-10.8%,11.2µM*,-3.0%,30.8*
COCCCNC(=S)N1CCN(C(c2ccccc2)c2ccccc2)CC1,-2.8%,-2.1,5.3%,10.6%,4.5%,-3.0
Cc1ccc(C)c(/C(O)=C2/C(=O)C(=O)N(CCN3CCOCC3)C2c2ccc(C)o2)c1 (stereo unspecified),-5.9%,-16.6,-12.4%,5.7%,-19.6%,-0.8
CN(C)c1ccc(C(=O)Nc2ccc(-c3nc4ccccc4o3)cc2)cc1,3.0%,x,x,x,x,x
SMILES,Tb PYK inh,Shiga toxin inh,RE007 growth inh,LmPK inh,Giardia FBPA inh,CHX counter
O=C(NC1CCCCC1)N(Cc1nc2ccccc2c(=O)[nH]1)C1CCCCC1,2.4%,65.2*,1.7%,-0.7%,-6.3%,25.0*
COc1cc(NC(=O)COc2ccc(-n3ccnc3)cc2)cc(OC)c1,-1.3%,21.1,12.2%,0.0%,5.2%,6.1
Cc1cc(C)cc(OCC(=O)Nc2ccc(S(=O)(=O)Nc3onc(C)c3C)cc2)c1,-25.3%,x,x,x,x,x
CC(=O)N/N=C(/C)c1ccc(NC(=O)c2csc(C)c2C)cc1,-0.5%,146.7*,-17.9%,0.5%,x,40.5*
Cc1ccccc1NS(=O)(=O)c1ccc2c(c1)CCC(=O)N2,-0.9%,x,x,x,x,x
COC(=O)C1CCN(C(=O)COC(=O)c2cccc(NS(=O)(=O)c3ccccc3)c2)CC1,2.2%,x,0.7%,x,x,x
COc1ccc(-c2csc(-c3[nH]cnc3N)n2)cc1,-14.2%,86.2*,0.6%,-1.9%,-16.0%,28.3*
CC(=O)Nc1ccc(S(=O)(=O)N2CCN(C(=O)c3ccco3)CC2)cc1,-9.8%,-4.6,6.6%,-1.7%,4.5%,21.2*
Nc1nc2ccc(N3CCOCC3)cc2s1,-7.3%,32.2*,-9.5%,-4.4%,-22.8%,33.6*
O=c1cc(-c2ccccc2)oc2cc(O)c(O)c(O)c12,u,x,-6.8%,x,9.98µM*,x
CC(NC(=O)c1noc2c1CCCC2)c1ccccc1 (stereo unspecified),-5.5%,65.4,35.5µM*,-4.1%,2.6%,13.6
O=C(NCCCn1ccnc1)c1cc(-c2cccs2)on1,-3.9%,153.6*,4.4%,0.1%,2.5%,45.7*
O=C(CCCOc1ccc(Cl)cc1Cl)Nc1ccncc1,-7.9%,24.6,-4.4%,0.3%,-7.2%,14.8*
Cc1cc(NC(=O)C(C)C)ncc1NC(=O)c1ccccn1,-13.1%,129.2*,17.8%,-9.9%,-12.8%,30.1*
Cc1ccc(Nc2nnc(SC3CCOC3=O)s2)cc1 (stereo unspecified),-5.9%,13.2,-1.8%,-2.5%,-21.5%,0.7
CCOC(=O)c1cc(NC(=O)Nc2nc3ccccc3s2)c(C)nc1C,-1.7%,-10.9,8.8%,0.6%,4.1%,-0.5
Cc1ccc(NC(=O)c2cc(S(=O)(=O)N3CCC4(CC3)OCCO4)ccc2F)cc1Cl,-1.5%,x,x,x,x,x
Cc1ccc(NC2=C(NC(=O)c3ccccc3)C(=O)c3ccccc3C2=O)cc1Cl,u,0.0,u,7.08µM*,u,1.8
O=C(Cn1nnc(-c2ccccc2F)n1)NCCc1ccccc1,2.7%,-21.0,0.1%,-6.5%,2.8%,-4.9
c1ccc(Cc2nnc3sc(-c4ccc5c(c4)OCO5)nn23)cc1,-19.7%,x,-11.3%,x,x,x
Cc1cc(C)c2nc(NNC(=O)c3cc(=O)c4ccccc4o3)sc2c1,u,27.9,-7.8%,4.7%,-4.8%,19.3*
O=C(CSc1ccc(-c2cccc([N+](=O)[O-])c2)nn1)N1CCCCCC1,1.1%,33.2,-2.3%,-3.8%,3.2%,19.4*
O=C(NC(=S)Nc1ccc2cn[nH]c2c1)c1ccccc1,1.3%,78.7*,-5.0%,-0.9%,u,40.9*
c1ccc(Nc2cc(-c3ccoc3)ncn2)cc1,x,x,x,x,-21.2%,x
O=c1c2c3c(sc2ncn1/N=C/c1ccncc1)CCCC3,-0.3%,-8.8,-2.0%,0.8%,2.6%,7.9
